Screen size: about 360,000 compounds; about 4,500 (1.2%) were called active. No stated cut-off is given here; in the data, active means inhibition above about 30%; inactive means the rest. What follows is part of a selection rich in actives, with near analogues and random picks from the rest.

This assay is described as follows: inhibition of GDH and TPI enzymes – biochemical, absorbance, full deck, artefact control for M. tuberculosis FBA inhibitor project, primary screen (AID 588335).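 Further: 0% = DMSO wells and 100% = wells lacking the enzyme.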 As to conditions: GDH-TPI coupled enzyme counterscreen, NADH absorbance; at 4.8 µM; stronger effect = higher value.
By inhibition is commonly meant the drop in the measured response relative to a control, in per cent. Turning to `Cc1c(C(=O)OC(C)C)sc(NC(=O)c2cccnc2)c1C#N`, the inhibition is 20.9% (inactive). The value for `C=CCn1c(CCNC(=O)c2cccs2)n[nH]c1=S` was -2.53% (inactive); that for `CC(=O)c1ccc(N2CCN(C(=O)CCNC(=O)Cn3ccc4ccccc4c3=O)CC2)cc1` was 34.2% (active).

`Cc1cc(C)n(-c2nnc(C)n2NC(=O)c2cccc(Cl)c2)n1`: the inhibition is -3.66% (inactive). With `Cn1c(NC(=O)c2ccccc2)nc2ccccc21` the figure was 41.4% (active); with `O=C(CSc1nnc(-c2cccnc2)n1Cc1ccco1)c1ccc(Cl)c(Cl)c1`, -5.03% (inactive); with `CCOC(=O)C1(CCOc2ccccc2)CCN(C(=O)c2cncs2)CC1`, 3.14% (inactive).

Take `O=C(NCC1CCCO1)/C(=C/c1ccc(Cl)cc1)NC(=O)c1ccccc1` (stereo not drawn): the inhibition was 0% (inactive).

As for `COC(=O)C1=NN(c2ccccc2)C2C(=O)N(c3ccccc3OC)C(=O)C12` (stereo not drawn), the inhibition was 21% (inactive). The value for `Cc1ccc(/C=N/NC(=O)Cn2nc(C)c(Br)c2C)o1` was 5.47% (inactive); that for `C[C@H]1Cn2cnc(C(=O)N[C@@H](Cc3c[nH]c4ccccc34)C(=O)OC(C)(C)C)c2C(=O)N1` was 7.22% (inactive); that for `C/C(=N\NC(=O)c1cc(-c2ccc(O)cc2)nc2ccccc12)c1cccnc1` was 30.9% (active). In the case of `O=C(O)/C=C\C(=O)Nc1ccc(OCc2ccccc2)cc1`, the inhibition is 5.18% (inactive). Regarding `NC(=O)Cn1cc(C(=O)c2ccccc2F)c2ccccc21`, the inhibition is 1.25% (inactive). Turning to `COc1ccc([C@H]2CC(=O)C=C(/C=C/c3ccccc3)C2)cc1`, the inhibition is 37.2% (active). `CC(C)CC1C(=O)N(Cc2cn(Cc3ccco3)nn2)CCS(=O)(=O)N1Cc1ccc(-c2ccc(Cl)c(Cl)c2)cc1` (stereo not drawn): the inhibition is -1.42% (inactive). On to `O=C(c1cccs1)C1C(c2ccc(Br)cc2)NC(=S)NC1(O)C(F)(F)F` (stereo not drawn), for which the inhibition is 12.2% (inactive). Turning to `O=C(CNCc1cccs1)Nc1cc(S(=O)(=O)N2CCCC2)ccc1Cl`, the inhibition was 2.39% (inactive). With `O=C(N/N=C/c1c(O)n(C2CC2)c(=S)[nH]c1=O)c1ccccc1` the figure was 25.8% (inactive); with `O=C(CN1C(=O)S/C(=C\c2ccccc2F)C1=O)NCCCn1ccnc1`, 33.6% (active); with `COc1ccc(CN2CCCCC2C)cc1OC` (stereo not drawn), 7.17% (inactive). Regarding `O=C(O)C1=CCCN(CCON=C(c2ccccc2)c2ccccc2)C1`, the inhibition is -4.66% (inactive).

`CCOC(=O)/C=c1\s/c(=C\c2ccccc2OC)c(=O)n1CC(=O)N1CCOCC1`: the inhibition is 33.3% (active). With `COc1ccc(CNC(=O)C[C@H]2C[C@H](C(=O)N3CCOCC3)[C@@]3(CCC4CCCC4)c4[nH]c5ccc(Cl)cc5c4CCN3C2=O)cc1OC` the figure was -3.13% (inactive). With `O=C(Nc1cc(C(F)(F)F)ccc1Cl)c1cc2nc3c(c(C(F)(F)F)n2n1)CCCC3` the figure was -11.5% (inactive). As for `COc1ccccc1-n1ccnc(SCC(=O)NC2CCCCC2)c1=O`, the inhibition is 7.32% (inactive). For `COc1cc(/C=N/NC(=O)c2ccc(N3CCCC3=O)cc2)ccc1O`, the inhibition was 43.2% (active).

Regarding `COc1ccc(Br)cc1CN(C)CC(=O)Nc1cc(Cl)cc(Cl)c1`, the inhibition is -4.49% (inactive). As to `CCCCc1ccc(S(N)(=O)=O)cc1`, the inhibition is 1.6% (inactive). With `COc1ccc(N2CCN(CCNC(=O)Nc3cc(Cl)ccc3Cl)CC2)cc1`, the inhibition is 5% (inactive). Regarding `COc1ccccc1-c1cnn2c(N3CCOCC3)cc(C)nc12`, the inhibition was 8.82% (inactive). In the case of `CC(C)(C)n1nnnc1C(c1ccccc1F)N1CCN(C(=O)c2ccco2)CC1` (stereo not drawn), the inhibition is -4.67% (inactive). Turning to `CC1CN/C(=C\C(=O)c2ccc(Br)cc2)C(=O)N1` (stereo not drawn), the inhibition is 33.3% (active). With `COc1ccc2c(c1)C(=O)CC(c1ccccc1)O2` (stereo not drawn), the inhibition is 0.86% (inactive).

In the case of `CN(C(=O)CSc1nc(C2CC2)nc2ccccc12)c1nc(-c2ccccc2)cs1`, the inhibition was 8.44% (inactive). With `COc1ccc(CC2c3cc(OC)c(OC)cc3CC[N+]2(C)CCC(=O)OCCCCCOC(=O)CC[N+]2(C)CCc3cc(OC)c(OC)cc3C2Cc2ccc(OC)c(OC)c2)cc1OC` (stereo not drawn), the inhibition is -11.1% (inactive). Take `CC/C(=N\NC(=O)c1ccccc1Cl)c1ccc(Br)s1`: the inhibition is 16.7% (inactive).

Turning to `CC(C)(C)C(=O)c1cnc(Nc2ccccc2)s1`, the inhibition is 35.6% (active). Turning to `Cc1c(NS(=O)(=O)c2cccc(C(=O)Nc3ccc(SC(F)F)cc3)c2)c(=O)n(-c2ccccc2)n1C`, the inhibition was 0.43% (inactive). `COc1cccc(-n2c(SCC(=O)NC3CCCCC3)nc3n[nH]c(C)c3c2=N)c1`: the inhibition is 0.37% (inactive). For `Cc1ccc2cc(/C=N/NC(=O)[C@@H]3CCCN3)c(Cl)nc2c1`, the inhibition is 33.2% (active). With `CNC(=S)N/N=C/c1ccc(OCc2ccccc2)c(Br)c1` the figure was 3.82% (inactive); with `COc1ccc(CN2CCCC(C(=O)N3CCCCC3)C2)cc1` (stereo not drawn), 4.14% (inactive); with `COc1ccc(CCn2c(NCCCN3CCOCC3)nc3c2c(=O)[nH]c(=O)n3C)cc1`, 2.26% (inactive). Consider `CCn1c(SCC(=O)NC2CC2)nnc1-c1ccccc1OC`, for which the inhibition was -0.34% (inactive).

In the case of `CCc1ccc(C(=O)COC(=O)c2ccco2)cc1`, the inhibition is -8.19% (inactive). Turning to `O=C(/C=C/c1ccco1)Nc1ccc(Oc2ccccc2)cc1`, the inhibition was 38% (active). Consider `Cn1c(SCC(=O)N2CCOCC2)nnc1-c1ccc(NC(=O)c2ccccc2F)cc1`, for which the inhibition was 0% (inactive). The value for `Cc1ccc2oc(=O)c3cnn(CC(=O)N(Cc4ccco4)C4CCCCC4)c3c2c1` was 0% (inactive); that for `COc1ccc(/C=C(/NC(=O)c2ccco2)C(=O)Nc2ccc(C(C)=O)cc2)cc1` was 33.5% (active).

As for `COc1cc(C(=O)N2CCN(S(=O)(=O)c3ccc(C(C)C)cc3)CC2)ccc1OCC(=O)N1CCOCC1`, the inhibition was -5.56% (inactive). As for `COc1ccccc1CN1CCN(C(=O)Cc2ccccc2)CC1`, the inhibition was 6.8% (inactive).

Turning to `COC(=O)C(C(=O)Nc1cccc(C)n1)C1CCCCCC1` (stereo not drawn), the inhibition is 14.9% (inactive). With `COc1ccc(CCNC2=CC(=O)CC(C)(C)C2)cc1` the figure was 4.76% (inactive). For the molecule `COc1ccc(/C=C/C(=O)NC(=S)N2CCCC(C(N)=O)C2)cc1` (stereo not drawn), the inhibition is 48.8% (active).

With `CN(C)CCCOc1ccc(-c2ccc3nccn3c2)cn1`, the inhibition was 6.19% (inactive).

For `COc1ccc2oc(C(=O)OCC(=O)N(CC(C)C)c3c(N)n(Cc4ccccc4)c(=O)[nH]c3=O)c(C)c2c1`, the inhibition was -3.6% (inactive).

Consider `O=C(/C=C/c1ccco1)NC(=S)Nc1ccccc1Br`, for which the inhibition is 35.7% (active).

As for `CN(C)/C=C1\C=C(c2ccccc2)OC1=O`, the inhibition was 17.7% (inactive). Regarding `O=C(Cn1cc(/C=N/NC(=O)c2cccc(C(F)(F)F)c2)c2ccccc21)Nc1ccc(F)cc1`, the inhibition is 9.15% (inactive). Turning to `Cc1cc(OCCCC(=O)NCCN2C(=O)S/C(=C\c3cccnc3)C2=O)ccc1Cl`, the inhibition was 11.2% (inactive). Consider `COCOc1cc(O)c(C(=O)/C=C/c2ccc(OCOC)c(OCOC)c2)c(OCOC)c1`, for which the inhibition is 6.25% (inactive). As for `COc1ccc(C(=O)CN2C(=O)NC(C)(c3ccc(C)cc3)C2=O)cc1OC` (stereo not drawn), the inhibition is -0.32% (inactive). On to `Cc1c(C(=O)NCCN2C(=O)S/C(=C\c3cccs3)C2=O)cccc1[N+](=O)[O-]`, for which the inhibition is 39.5% (active). For `COc1cccc2[nH]c(C(=O)NCCc3ccccc3)cc12`, the inhibition is 2.15% (inactive). On to `C/C(=N/NC(=S)Nc1ccccc1)c1ccc2c(c1)OCO2`, for which the inhibition was 12.9% (inactive). As to `CC(C)NC(=O)C(c1ccc(F)cc1)N(C(=O)CCC(=O)Nc1ccccn1)c1ccccc1F` (stereo not drawn), the inhibition was 3.77% (inactive). In the case of `Nc1ccccc1-c1nc2ccncc2[nH]1`, the inhibition was 17.8% (inactive). On to `CCCCCCCCn1c2c(c(=N)c3c1CCC3)CCCC2`, for which the inhibition is -7.26% (inactive). Take `CCOC(=O)C1=C(O)/C(=C/c2cc(C)n(-c3ccccc3)c2C)N=C1C`: the inhibition was 2.64% (inactive).

As to `CCOc1cc(C2/C(=C(/O)c3ccc(S(=O)(=O)N4CCCCC4)cc3)C(=O)C(=O)N2CCOC)ccc1O` (stereo not drawn), the inhibition was 0.74% (inactive). With `Cc1cc(/C=N/n2cnnc2)c(C)n1-c1ccc2ncccc2c1` the figure was 15% (inactive). Consider `CCOC(=O)CN(C(=O)CN1CCOCC1)c1ccc(Br)cc1`, for which the inhibition was 9.62% (inactive). Take `CC(N=Cc1nc(-c2ccccc2)oc1O)c1ccccc1` (stereo not drawn): the inhibition was 46.8% (active).

Turning to `O=C(O)c1ccc2c(=O)n3c(nc2c1)/C(=C/c1ccc(Cl)c([N+](=O)[O-])c1)CC3`, the inhibition is -3.69% (inactive).

As for `NC(=O)Cn1nc([N+](=O)[O-])nc1Oc1ccc(Br)cc1`, the inhibition is -2.44% (inactive). Turning to `COc1ccc2nc(NC(=O)c3ccc(Br)s3)sc2c1`, the inhibition was 32.7% (active). For the molecule `CC1(c2ccccc2)NC(=O)N(CC(=O)N2CC(=O)Nc3ccccc32)C1=O` (stereo not drawn), the inhibition is -7.8% (inactive).

In the case of `CCC1S/C(=N/N=C/c2ccco2)NC1=O` (stereo not drawn), the inhibition is 48.7% (active). Regarding `CCN(CC)c1ccc(/C=N/Nc2nc(C)cc(C)n2)c(O)c1`, the inhibition is 31.7% (active).

Turning to `COc1ccc(-c2ccc(OC(=O)NC3CCS(=O)(=O)C3)cc2)cc1` (stereo not drawn), the inhibition is -7.23% (inactive). In the case of `CC(NC(=O)C(=O)N/N=C/c1ccc(Cl)cc1)c1ccccc1` (stereo not drawn), the inhibition is -6.35% (inactive). Take `Cc1nnsc1C(=O)N/N=C/c1cccc(C(F)(F)F)c1`: the inhibition is 5.54% (inactive). For `COCc1ccc(C(=O)N2CCc3c([nH]c4ccccc34)C2c2ccccn2)s1` (stereo not drawn), the inhibition is -1.89% (inactive). For `Cc1ccc(-n2nc3cc(C)c(NC(=O)c4cccnc4)cc3n2)cc1`, the inhibition is 15.4% (inactive). With `CN(C(=O)CC(NC(=O)c1ccccc1)(c1ccccc1)c1ccccc1)c1ccccc1` the figure was -10.6% (inactive); with `CCOc1ccc(-n2c(SCC(=O)OC)nc3sc4c(c3c2=O)CCN(C)C4)cc1`, 22.9% (inactive). As for `CC(C)CNC(=O)C(=O)NCC(c1ccc2c(c1)OCO2)N1CCOCC1` (stereo not drawn), the inhibition is -0.84% (inactive). Consider `Cn1c(=O)c2c(nc(N3CCCCCC3)n2CC(O)COc2ccc(Cl)cc2)n(C)c1=O` (stereo not drawn), for which the inhibition is 3.88% (inactive). With `Cc1cc(=O)oc2c3c(cc(OCC(=O)NCc4ccccn4)c12)OC(C)(C)CC3`, the inhibition is 18.6% (inactive). Regarding `COc1ccc([C@H]2CC(=O)C=C(/C=C/c3ccc(Cl)cc3)C2)cc1`, the inhibition is 2.59% (inactive). For `COc1ccc2sc(-c3ccccc3OC)c(-c3ccc(OCCN4CCCC4)cc3)c2c1`, the inhibition is 8.81% (inactive). As to `O=C(CNS(=O)(=O)c1ccc2c(c1)OCCCO2)N1CCN(c2ccc(F)cc2)CC1`, the inhibition is 6.99% (inactive).

Source of the values: PubChem BioAssay AID588335 (The Scripps Research Institute Molecular Screening Center, 2011).
